B1: unnamed (peptide)
chain: PSRRDSLSIPRAVDA
B2: unnamed (peptide)
chain: VNFRRIPTGPDSPPT

target: AgAbp1; test: SPOT peptide array binding signal intensity (averaged, normalized) (arbitrary units (background-subtracted, floor 0; scale differs between SH3 domains)); higher = stronger binding of the SH3 domain to the peptide
How it was run: (§1)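 GST-fused SH3 domains, from four yeast species, were produced in E. coli BL21(DE3) and captured on glutathione Sepharose. Membranes of cellulose carrying synthetic 15-mer peptides, in which cysteines had been replaced by serines, were exposed to each domain at 10 μg/ml overnight at 4°C in TBS-based blocking buffer. After anti-GST antibody, an HRP anti-mouse secondary and luminol, spots were imaged and quantified using Genespotter. Binding signal is normalized and background-subtracted spot intensity, averaged over replicates, in arbitrary units that differ between domains.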

Row | Binder | SPOT peptide array binding signal intensity
1 | B1 | ≤ 0
2 | B2 | ≤ 0

target: AgBbc1; test: as above
How it was run: as §1

Row | Binder | SPOT peptide array binding signal intensity
3 | B1 | 41.5
4 | B2 | 2.5

target: AgBem1-D1; test: as above
How it was run: as §1

Row | Binder | SPOT peptide array binding signal intensity
5 | B1 | 56
6 | B2 | 13

target: AgBzz1-D1; test: as above
How it was run: as §1

Row | Binder | SPOT peptide array binding signal intensity
7 | B1 | 17
8 | B2 | 23

target: AgBzz1-D2; test: as above
How it was run: as §1

Row | Binder | SPOT peptide array binding signal intensity
9 | B1 | 30
10 | B2 | 258

target: AgCyk3; test: as above
How it was run: as §1

Row | Binder | SPOT peptide array binding signal intensity
11 | B1 | ≤ 0
12 | B2 | ≤ 0

target: AgFus1; test: as above
How it was run: as §1

Row | Binder | SPOT peptide array binding signal intensity
13 | B1 | 5
14 | B2 | 45

target: AgHof1; test: as above
How it was run: as §1

Row | Binder | SPOT peptide array binding signal intensity
15 | B1 | 10
16 | B2 | 6

target: AgHse1; test: as above
How it was run: as §1

Row | Binder | SPOT peptide array binding signal intensity
17 | B1 | 14.5
18 | B2 | 132

target: AgLsb1; test: as above
How it was run: as §1

Row | Binder | SPOT peptide array binding signal intensity
19 | B1 | 13.5
20 | B2 | 0.5

target: AgLsb4; test: as above
How it was run: as §1

Row | Binder | SPOT peptide array binding signal intensity
21 | B1 | 2.5
22 | B2 | 5

target: AgMyo5; test: as above
How it was run: as §1

Row | Binder | SPOT peptide array binding signal intensity
23 | B1 | ≤ 0
24 | B2 | ≤ 0

target: AgNbp2; test: as above
How it was run: as §1

Row | Binder | SPOT peptide array binding signal intensity
25 | B1 | 6
26 | B2 | ≤ 0

target: AgRvs167; test: as above
How it was run: as §1

Row | Binder | SPOT peptide array binding signal intensity
27 | B1 | 1.67
28 | B2 | 3.17

target: AgSho1; test: as above
How it was run: as §1

Row | Binder | SPOT peptide array binding signal intensity
29 | B1 | ≤ 0
30 | B2 | 1

target: AgSla1-D1-D2; test: as above
How it was run: as §1

Row | Binder | SPOT peptide array binding signal intensity
31 | B1 | 0.5
32 | B2 | ≤ 0

target: AgSla1-D3; test: as above
How it was run: as §1

Row | Binder | SPOT peptide array binding signal intensity
33 | B1 | 0.5
34 | B2 | 0.5

target: CaAbp1-D1; test: as above
How it was run: as §1

Row | Binder | SPOT peptide array binding signal intensity
35 | B1 | ≤ 0
36 | B2 | ≤ 0

target: CaAbp1-D2; test: as above
How it was run: as §1

Row | Binder | SPOT peptide array binding signal intensity
37 | B1 | 25
38 | B2 | ≤ 0

target: CaBbc1; test: as above
How it was run: as §1

Row | Binder | SPOT peptide array binding signal intensity
39 | B1 | 354
40 | B2 | 6.75

target: CaBem1-D1; test: as above
How it was run: as §1

Row | Binder | SPOT peptide array binding signal intensity
41 | B1 | 4
42 | B2 | 6

target: CaBzz1-D1; test: as above
How it was run: as §1

Row | Binder | SPOT peptide array binding signal intensity
43 | B1 | 123
44 | B2 | 41

target: CaBzz1-D2; test: as above
How it was run: as §1

Row | Binder | SPOT peptide array binding signal intensity
45 | B1 | 93
46 | B2 | 16.5

target: CaCyk3; test: as above
How it was run: as §1

Row | Binder | SPOT peptide array binding signal intensity
47 | B1 | 3
48 | B2 | 6

target: CaFus1; test: as above
How it was run: as §1

Row | Binder | SPOT peptide array binding signal intensity
49 | B1 | 65
50 | B2 | 141

target: CaHof1; test: as above
How it was run: as §1

Row | Binder | SPOT peptide array binding signal intensity
51 | B1 | 1
52 | B2 | ≤ 0

target: CaHse1; test: as above
How it was run: as §1

Row | Binder | SPOT peptide array binding signal intensity
53 | B1 | ≤ 0
54 | B2 | 3.5

target: CaLsb1; test: as above
How it was run: as §1

Row | Binder | SPOT peptide array binding signal intensity
55 | B1 | ≤ 0
56 | B2 | ≤ 0

target: CaLsb4; test: as above
How it was run: as §1

Row | Binder | SPOT peptide array binding signal intensity
57 | B1 | ≤ 0
58 | B2 | 18.5

target: CaMyo5; test: as above
How it was run: as §1

Row | Binder | SPOT peptide array binding signal intensity
59 | B1 | 1.5
60 | B2 | 0.5

target: CaNbp2; test: as above
How it was run: as §1

Row | Binder | SPOT peptide array binding signal intensity
61 | B1 | 28.5

target: CaRvs167; test: as above
How it was run: as §1

Row | Binder | SPOT peptide array binding signal intensity
62 | B1 | 0.5

target: CaRvs167-3; test: as above
How it was run: as §1

Row | Binder | SPOT peptide array binding signal intensity
63 | B1 | 1

target: CaSho1; test: as above
How it was run: as §1

Row | Binder | SPOT peptide array binding signal intensity
64 | B1 | 8

target: CaSla1-D1-D2; test: as above
How it was run: as §1

Row | Binder | SPOT peptide array binding signal intensity
65 | B1 | ≤ 0

target: CaSla1-D3; test: as above
How it was run: as §1

Row | Binder | SPOT peptide array binding signal intensity
66 | B1 | 1.25

target: ScAbp1; test: as above
How it was run: as §1

Row | Binder | SPOT peptide array binding signal intensity
67 | B1 | ≤ 0

target: ScBbc1; test: as above
How it was run: as §1

Row | Binder | SPOT peptide array binding signal intensity
68 | B1 | 8.5

target: ScBem1-D1; test: as above
How it was run: as §1

Row | Binder | SPOT peptide array binding signal intensity
69 | B1 | 57

target: ScBzz1-D1; test: as above
How it was run: as §1

Row | Binder | SPOT peptide array binding signal intensity
70 | B1 | 22

target: ScBzz1-D2; test: as above
How it was run: as §1

Row | Binder | SPOT peptide array binding signal intensity
71 | B1 | 19

target: ScCyk3; test: as above
How it was run: as §1

Row | Binder | SPOT peptide array binding signal intensity
72 | B1 | 2

target: ScFus1; test: as above
How it was run: as §1

Row | Binder | SPOT peptide array binding signal intensity
73 | B1 | ≤ 0

target: ScHof1; test: as above
How it was run: as §1

Row | Binder | SPOT peptide array binding signal intensity
74 | B1 | ≤ 0

target: ScHse1; test: as above
How it was run: as §1

Row | Binder | SPOT peptide array binding signal intensity
75 | B1 | ≤ 0

target: ScLsb1; test: as above
How it was run: as §1

Row | Binder | SPOT peptide array binding signal intensity
76 | B1 | ≤ 0

target: ScLsb2; test: as above
How it was run: as §1

Row | Binder | SPOT peptide array binding signal intensity
77 | B1 | 3.5

target: ScLsb3; test: as above
How it was run: as §1

Row | Binder | SPOT peptide array binding signal intensity
78 | B1 | 4

target: ScLsb4; test: as above
How it was run: as §1

Row | Binder | SPOT peptide array binding signal intensity
79 | B1 | 11.5

target: ScMyo3; test: as above
How it was run: as §1

Row | Binder | SPOT peptide array binding signal intensity
80 | B1 | 0.5

target: ScMyo5; test: as above
How it was run: as §1

Row | Binder | SPOT peptide array binding signal intensity
81 | B1 | 4.5

target: ScNbp2; test: as above
How it was run: as §1

Row | Binder | SPOT peptide array binding signal intensity
82 | B1 | 1

target: ScPex13; test: as above
How it was run: as §1

Row | Binder | SPOT peptide array binding signal intensity
83 | B1 | 1

target: ScRvs167; test: as above
How it was run: as §1

Row | Binder | SPOT peptide array binding signal intensity
84 | B1 | ≤ 0

target: ScSho1; test: as above
How it was run: as §1

Row | Binder | SPOT peptide array binding signal intensity
85 | B1 | 14

target: ScSla1-D1-D2; test: as above
How it was run: as §1

Row | Binder | SPOT peptide array binding signal intensity
86 | B1 | ≤ 0

target: ScSla1-D3; test: as above
How it was run: as §1

Row | Binder | SPOT peptide array binding signal intensity
87 | B1 | 22.2

target: SpAbp1-D1; test: as above
How it was run: as §1

Row | Binder | SPOT peptide array binding signal intensity
88 | B1 | 8

target: SpBbc1; test: as above
How it was run: as §1

Row | Binder | SPOT peptide array binding signal intensity
89 | B1 | 3

target: SpBzz1-D1; test: as above
How it was run: as §1

Row | Binder | SPOT peptide array binding signal intensity
90 | B1 | 116

target: SpBzz1-D2; test: as above
How it was run: as §1

Row | Binder | SPOT peptide array binding signal intensity
91 | B1 | 1.5

target: SpCyk3; test: as above
How it was run: as §1

Row | Binder | SPOT peptide array binding signal intensity
92 | B1 | 3.5

target: SpHof1; test: as above
How it was run: as §1

Row | Binder | SPOT peptide array binding signal intensity
93 | B1 | 1.25

target: SpHof1-2; test: as above
How it was run: as §1

Row | Binder | SPOT peptide array binding signal intensity
94 | B1 | 0.5

target: SpHof1-3; test: as above
How it was run: as §1

Row | Binder | SPOT peptide array binding signal intensity
95 | B1 | 1

target: SpHse1; test: as above
How it was run: as §1

Row | Binder | SPOT peptide array binding signal intensity
96 | B1 | 21.2

target: SpLsb1; test: as above
How it was run: as §1

Row | Binder | SPOT peptide array binding signal intensity
97 | B1 | ≤ 0

target: SpLsb4; test: as above
How it was run: as §1

Row | Binder | SPOT peptide array binding signal intensity
98 | B1 | ≤ 0

target: SpMyo1; test: as above
How it was run: as §1

Row | Binder | SPOT peptide array binding signal intensity
99 | B1 | ≤ 0

target: SpNbp2; test: as above
How it was run: as §1

Row | Binder | SPOT peptide array binding signal intensity
100 | B1 | ≤ 0

target: SpPex13; test: as above
How it was run: as §1

Row | Binder | SPOT peptide array binding signal intensity
101 | B1 | ≤ 0

target: SpRvs167; test: as above
How it was run: as §1

Row | Binder | SPOT peptide array binding signal intensity
102 | B1 | 1.33

target: SpSla1-D1-D2; test: as above
How it was run: as §1

Row | Binder | SPOT peptide array binding signal intensity
103 | B1 | 2

target: SpSla1-D3; test: as above
How it was run: as §1

Row | Binder | SPOT peptide array binding signal intensity
104 | B1 | 1
